{"source": "the supplement of paper PMC9694430"}
{"test_system": "LOC_OS01G63280-cb003", "test": "thermal shift delta Tm vs DMSO control; higher = stronger stabilization (binding)", "settings": "12.5 µM; protein concentration 2 µM", "summary_of_the_method": "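The melting temperature shift given here is a triplicate mean, measured against protein that received only DMSO. Melting temperatures came from Boltzmann fits of differential scanning fluorimetry data on E. coli-expressed, purified rice kinase domain constructs. Each 19.5 μl well contained 2 μM kinase, 100 mM potassium phosphate pH 7.5, 150 mM NaCl, 10% glycerol, 5 × SYPRO Orange and compound in DMSO. Plates were scanned from 25°C to 95°C at 0.05°C/s.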", "units": {"thermal shift delta Tm": "°C"}}
{"compound": "CCOc1cc2ncc(C#N)c(Nc3ccc(OCc4ccccn4)c(Cl)c3)c2cc1NC(=O)/C=C/CN(C)C", "note": "[Neratinib (HKI-272)]", "thermal shift delta Tm": 1.02}
{"compound": "COc1cc2nccc(Oc3ccc(NC(=O)Nc4cc(C)on4)c(Cl)c3)c2cc1OC", "note": "[Tivozanib (AV-951)]", "thermal shift delta Tm": 1.3}
{"compound": "O=C1NC(=O)C(c2ccccc2[N+](=O)[O-])=C1Nc1ccc(O)c(Cl)c1", "thermal shift delta Tm": 0.02}
{"compound": "Cc1c(C(=O)N2CCOc3ccc(-c4ccc(N)nc4)cc3C2)ccc(S(C)(=O)=O)c1F", "thermal shift delta Tm": 0.62}
{"compound": "Cn1nccc1Nc1nccc(-c2ccn([C@H](CO)c3ccc(Cl)c(F)c3)c(=O)c2)n1", "thermal shift delta Tm": 0}
{"compound": "COc1cc2c(N3CCN(C(=O)Nc4ccc(OC(C)C)cc4)CC3)ncnc2cc1OCCCN1CCCCC1", "note": "[Tandutinib (MLN518)]", "thermal shift delta Tm": 0.12}
{"compound": "C[C@@H]1COCCN1c1cc(=O)n2c(n1)N(Cc1cncc(Cl)c1)[C@H](C(F)(F)F)CC2", "thermal shift delta Tm": 0.61}
{"compound": "COc1ccc(F)c(F)c1C(=O)c1cnc(NC2CCN(S(C)(=O)=O)CC2)nc1N", "thermal shift delta Tm": -0.18}
{"compound": "O=C(NCc1ccccc1)c1csc(Nc2ccncn2)n1", "note": "[Thiazovivin]", "thermal shift delta Tm": 0.81}
{"compound": "CCN(CC)CCCCNc1ncc2cc(-c3cc(OC)cc(OC)c3)c(NC(=O)NC(C)(C)C)nc2n1", "thermal shift delta Tm": 0.87}
{"compound": "O=c1cc(N2CCOCC2)oc2c(-c3ccc4c(c3)OCCO4)csc12", "thermal shift delta Tm": 0.2}
{"compound": "Nc1ccc(C(=O)Nc2cccc(-c3nc(N4CCOCC4)c4oc5ncccc5c4n3)c2)cn1", "thermal shift delta Tm": -0.04}
{"compound": "O=C(NC[C@H](O)CO)c1ccncc1Nc1ccc(I)cc1F", "thermal shift delta Tm": 0.1}
{"compound": "CCOc1cc2ncc(C#N)c(Nc3ccc(F)c(Cl)c3)c2cc1NC(=O)/C=C/CN(C)C", "note": "[Pelitinib (EKB-569)]", "thermal shift delta Tm": -0.05}
{"compound": "COc1cc2ncnc(Nc3ccc(Cl)cc3F)c2cc1OC", "thermal shift delta Tm": 0.51}
{"compound": "Cc1cc(Nc2ncnc3ccc(NC4=NC(C)(C)CO4)cc23)ccc1Oc1ccn2ncnc2c1", "note": "[Irbinitinib (ARRY-380, ONT-380)]", "thermal shift delta Tm": -1.49}
{"compound": "CC1(C)CNc2cc(NC(=O)c3cccnc3NCc3ccncc3)ccc21", "note": "[Motesanib Diphosphate (AMG-706)]", "thermal shift delta Tm": 8.62}
{"compound": "COC(=O)Nc1ccc(-c2nc(N3CCOCC3)c3cnn(C4CCN(C(=O)OC)CC4)c3n2)cc1", "thermal shift delta Tm": 0.41}
{"compound": "COc1cc(C(=O)N2CCC(N3CCN(C)CC3)CC2)ccc1Nc1ncc2c(n1)N(C)c1ccccc1C(=O)N2C", "thermal shift delta Tm": -0.2}
{"compound": "C=C(C)[C@@H]1CC[C@]2(C)CC[C@]3(C)[C@H](CC[C@@H]4[C@@]5(C)CC[C@H](O)C(C)(C)[C@@H]5CC[C@]43C)[C@@H]12", "note": "[Lupeol]", "thermal shift delta Tm": 0.13}
{"compound": "Oc1cccc(-c2nc(N3CCOCC3)c3oc4ncccc4c3n2)c1", "thermal shift delta Tm": 0.94}
{"compound": "CCn1c(N)c(C(=O)NC)c(=O)c2ccc(C#CC(C)(O)COC)nc21", "note": "(stereo not drawn)", "thermal shift delta Tm": 0.41}
{"compound": "CCOc1cc(C(=O)N2CCC(N3CCN(C)CC3)CC2)ccc1Nc1ncc2c(n1)N(C1CCCC1)c1ccccc1C(=O)N2C", "thermal shift delta Tm": -0.25}
{"compound": "Cc1ccc(NC(=O)c2cccc(C(C)(C)C#N)c2)cc1Nc1ccc2ncn(C)c(=O)c2c1", "thermal shift delta Tm": 3.69}
{"compound": "Nc1ccc(-c2ccc3ncc4ccc(=O)n(-c5cccc(C(F)(F)F)c5)c4c3c2)cn1", "note": "[Torin 2]", "thermal shift delta Tm": 0.11}
{"compound": "CCN(CC)CCCC(C)Nc1ccnc2cc(Cl)ccc12", "note": "(stereo not drawn) [Chloroquine Phosphate]", "thermal shift delta Tm": -0.08}
{"compound": "C[C@@H](N)[C@H]1CC[C@H](C(=O)Nc2ccncc2)CC1", "thermal shift delta Tm": 0.48}
{"compound": "COc1cc(N2CCC(N(C)C)CC2)ccc1Nc1ncc(Cl)c(Nc2ccccc2P(C)(C)=O)n1", "thermal shift delta Tm": 0.32}
{"compound": "CCCS(=O)(=O)Nc1ccc(F)c(C(=O)c2c[nH]c3ncc(-c4ccc(Cl)cc4)cc23)c1F", "note": "[Vemurafenib (PLX4032, RG7204)]", "thermal shift delta Tm": 14.8}
{"compound": "CO[C@H]1C[C@@H]2CC[C@@H](C)[C@@](O)(O2)C(=O)C(=O)N2CCCC[C@H]2C(=O)O[C@H]([C@H](C)C[C@@H]2CC[C@@H](OCCO)[C@H](OC)C2)CC(=O)[C@H](C)/C=C(\\C)[C@@H](O)[C@@H](OC)C(=O)[C@H](C)C[C@H](C)/C=C/C=C/C=C/1C", "note": "[Everolimus (RAD001)]", "thermal shift delta Tm": 0.26}
{"compound": "COc1ccc(S(=O)(=O)N(CCO)c2ccccc2CN(C)C/C=C/c2ccc(Cl)cc2)cc1", "note": "[KN-93 Phosphate]", "thermal shift delta Tm": 0.11}
{"compound": "CN(C[C@@H]1COCCO1)S(=O)(=O)Nc1ccc2ccc3ncc(-c4cnn(C)c4)cc3c(=O)c2c1", "thermal shift delta Tm": 1.83}
{"compound": "COc1ccc(CCNCc2ccc(OCc3ccc(Cl)nc3)c(OC)c2)cc1OC", "thermal shift delta Tm": -0.28}
